Laboratory results taken from PubChem BioAssay (Tox21).
“And” between values parts separate entries of the source, which are not always exact repeats. Equal entries are not always repeated. The source holds several records for some structures; these can differ, active in one and inactive in another. The source made the active and inactive calls. Where a call stands in place of a potency, no number is given. Unless noted, calls come from the whole dose curve; as a rule, active = well fitted curve in the direction sought with a large enough effect in the repeat runs; inconclusive = weak or mixed curves; inactive = no such curve, though single readings can be large; an effect the other way counts as inactive or inconclusive.

How the values were obtained:
[1] = target: Estrogen receptor (Homo sapiens) (UniProt P03372); experiment: qHTS assay to identify small molecule antagonists of the estrogen receptor alpha (ER-alpha) signaling pathway (AID 743069; active = well fitted curve in the direction sought with a large enough effect in the signal ratio in the repeat runs, not every such curve was filed as active; inconclusive = weak or mixed curves, or effect the other way; inactive = no such curve, though single readings can be large or run the other way; the % refers to the signal ratio; note: potency is the fitted concentration of half-maximal effect)
In short: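 Fluorescence intensity from a beta-lactamase FRET substrate served as the read-out. Cells: HEK293 with stably integrated ER-alpha-UAS-bla reporter. Agonist 17beta-estradiol was co-added with compounds; incubation 18 hr at 37C, substrate 2 hr at room temperature.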

[2] = qHTS assay to identify small molecule antagonists of the estrogen receptor alpha (ER-alpha) signaling pathway - cell viability counter screen (AID 743074; calls by dose curve; note: nearly all actives have a fitted effect of over 45% in size)
[3] = target: Estrogen receptor (Homo sapiens) (UniProt P03372); experiment: qHTS assay to identify small molecule agonists of the estrogen receptor alpha (ER-alpha) signaling pathway (AID 743075; calls by dose curve; note: potency is the fitted concentration of half-maximal effect)
[4] = target: Estrogen receptor (Homo sapiens) (UniProt P03372); experiment: qHTS assay to identify small molecule agonists of the estrogen receptor alpha (ER-alpha) signaling pathway using the BG1 cell line (AID 743079); conditions: BG1Luc4E2 cells, ERE-luciferase agonist, 22 h; activation: at 70.3 µM (top of the series) unless noted; note: nearly all actives have a fitted effect of over 20% in size; note: potency is the fitted concentration of half-maximal effect
[5] = qHTS assay to identify small molecule antagonists of the estrogen receptor alpha (ER-alpha) signaling pathway using the BG1 cell line (AID 743080; calls by dose curve;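 note: BG1 cells stimulated with 17beta-estradiol alongside compound; nearly all actives have a fitted effect of over 25% in size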; note: potency is the fitted concentration of half-maximal effect)
In short: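 BG1Luc4E2, endogenous ER-alpha, 4xERE-luc; 5 d charcoal-stripped FBS, phenol red free; 24 h plating; cpd + 17beta-estradiol 21.5 h, 37 C/5% CO2; CellTiter-Fluor viability 30 min, then ONE-Glo luciferase 30 min RT.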

[6] = qHTS assay to identify small molecule antagonists of the estrogen receptor alpha (ER-alpha) signaling pathway using the BG1 cell line - cell viability counter screen (AID 743081);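 note: compound given together with 17beta-estradiol as the ER stimulus; nearly all actives have a fitted effect of over 45% in size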
Aromatase (Homo sapiens) = Aromatase (Homo sapiens) (UniProt P11511); experiment: qHTS assay to identify aromatase inhibitors (AID 743083); note: nearly all actives have a fitted effect of over 55% in size; note: potency is the fitted concentration of half-maximal effect
[7] = qHTS assay to identify small molecule antagonists of the thyroid receptor (TR) signaling pathway (AID 743065); note: nearly all actives have a fitted effect of over 55% in size; note: potency is the fitted concentration of half-maximal effect
In short: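 Antagonism measured as loss of luciferase signal in GH3 cells stably carrying a TRE-luciferase reporter, co-treated with compound and T3 (1 nM final) for 23.5 h at 37 C. Viability was read in the same well by CellTiter-Fluor.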

[8] = system: thyroid hormone receptor (rat, GH3 cells); experiment: qHTS assay to identify small molecule agonists of the thyroid receptor (TR) signaling pathway (AID 743066; calls by dose curve; note: potency is the fitted concentration of half-maximal effect)

Aromatase (Homo sapiens), sequence (P11511 whole entry, looked up): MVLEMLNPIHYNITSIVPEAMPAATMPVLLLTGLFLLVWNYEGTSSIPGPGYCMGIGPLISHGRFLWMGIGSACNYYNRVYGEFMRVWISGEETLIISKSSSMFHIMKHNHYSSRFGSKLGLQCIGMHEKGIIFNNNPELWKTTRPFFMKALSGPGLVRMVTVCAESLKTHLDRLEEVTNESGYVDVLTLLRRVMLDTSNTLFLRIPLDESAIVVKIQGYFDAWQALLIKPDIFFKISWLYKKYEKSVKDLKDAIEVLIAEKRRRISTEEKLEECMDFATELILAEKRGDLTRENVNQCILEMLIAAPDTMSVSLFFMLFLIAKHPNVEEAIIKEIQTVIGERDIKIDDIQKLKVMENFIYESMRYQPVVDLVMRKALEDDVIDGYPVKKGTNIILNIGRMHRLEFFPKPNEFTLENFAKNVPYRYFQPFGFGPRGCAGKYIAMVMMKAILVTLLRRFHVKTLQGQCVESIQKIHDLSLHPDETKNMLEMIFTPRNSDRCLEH
Estrogen receptor (Homo sapiens), sequence (P03372 whole entry, looked up): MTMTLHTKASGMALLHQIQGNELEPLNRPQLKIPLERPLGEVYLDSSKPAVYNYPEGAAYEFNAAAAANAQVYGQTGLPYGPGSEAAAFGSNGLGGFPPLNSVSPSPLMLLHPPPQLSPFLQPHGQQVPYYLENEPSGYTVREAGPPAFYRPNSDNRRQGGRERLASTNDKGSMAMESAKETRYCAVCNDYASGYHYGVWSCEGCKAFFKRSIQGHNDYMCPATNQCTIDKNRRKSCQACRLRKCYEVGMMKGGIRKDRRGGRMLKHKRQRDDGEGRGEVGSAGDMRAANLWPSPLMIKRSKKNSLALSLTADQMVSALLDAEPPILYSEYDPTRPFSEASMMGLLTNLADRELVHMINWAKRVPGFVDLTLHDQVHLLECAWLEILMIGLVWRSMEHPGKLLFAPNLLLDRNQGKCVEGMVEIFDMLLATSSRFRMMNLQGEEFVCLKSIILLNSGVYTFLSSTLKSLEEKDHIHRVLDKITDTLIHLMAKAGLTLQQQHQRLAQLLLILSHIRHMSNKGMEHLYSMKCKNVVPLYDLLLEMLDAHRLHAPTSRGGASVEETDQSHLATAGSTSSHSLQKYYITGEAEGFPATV

N[C@@H](Cc1cc(I)c(Oc2ccc(O)c(I)c2)c(I)c1)C(=O)O
Potency [1]: 23.9 µM [inconclusive] (active) and inactive | Potency [2]: inactive | Potency [3]: 9.51 µM [activator] (active) and inactive and 51 µM [fluorescent] (active) | Potency [4]: 37.1 µM (active) and 40.2 µM (active) | Potency [5]: 26.6 µM (active) and inactive and 8.02 µM (active) | Potency [6]: inactive | Potency (Aromatase (Homo sapiens)): inactive

Cc1nnc(NS(=O)(=O)c2ccc(N)cc2)s1
Potency [1]: inactive | Potency [2]: inactive | Potency [3]: inactive | Potency [4]: inactive | Potency [5]: inactive | Potency [6]: inactive | Potency (Aromatase (Homo sapiens)): inactive

CC(=O)c1nccs1
Potency [7]: inactive | Potency [8]: inactive | Potency [2]: inactive | Potency [3]: inactive | Potency [4]: inactive and 48.6 µM (active) | Potency [5]: inactive | Potency [6]: inactive | Potency (Aromatase (Homo sapiens)): inactive

CCCCCNCCCCC
Potency [7]: inactive | Potency [8]: inactive | Potency [2]: inactive | Potency [6]: inactive | Potency (Aromatase (Homo sapiens)): inactive

Cc1cc(C)c(O)c(C)c1
Potency [7]: inactive | Potency [8]: inactive | Potency [2]: inactive | Potency [3]: inactive | Potency [4]: inactive | Potency [5]: inactive | Potency [6]: inactive | Potency (Aromatase (Homo sapiens)): inactive

Nc1nc(N)c2nc(-c3ccccc3)c(N)nc2n1
Potency [7]: 55.1 µM (active) and 54.5 µM (active) | Potency [8]: inactive | Potency [4]: inactive and 68.6 µM (active) | Potency (Aromatase (Homo sapiens)): inactive

O=[N+]([O-])c1ccccc1C(F)(F)F
Potency [7]: inactive | Potency [8]: inactive | Potency [2]: inactive | Potency [3]: inactive | Potency [4]: inactive | Potency [5]: inactive | Potency [6]: inactive | Potency (Aromatase (Homo sapiens)): inactive

C=C1C[C@]23C[C@@]1(O)CC[C@H]2[C@@]12C=C[C@H](O)[C@@](C)(C(=O)O1)[C@H]2[C@@H]3C(=O)O
Potency [7]: inactive | Potency [8]: inactive | Potency [2]: inactive | Potency [6]: inactive | Potency (Aromatase (Homo sapiens)): inactive

CC1(C)[C@@H](O[C@H]2O[C@H](C(=O)O)[C@@H](O)[C@H](O)[C@H]2O[C@@H]2O[C@H](C(=O)O)[C@@H](O)[C@H](O)[C@H]2O)CC[C@]2(C)[C@H]3C(=O)C=C4[C@@H]5C[C@@](C)(C(=O)O)CC[C@]5(C)CC[C@@]4(C)[C@]3(C)CC[C@@H]12
Potency [8]: inactive | Potency [2]: inactive | Potency [6]: inactive | Potency (Aromatase (Homo sapiens)): inactive

CC(C=O)Cc1ccc(C(C)(C)C)cc1 (centres undefined)
Potency [7]: 43.3 µM (active) | Potency [8]: inactive | Potency [2]: inactive | Potency [6]: inactive | Potency (Aromatase (Homo sapiens)): inactive

N#CCC(=O)O
Potency [7]: inactive | Potency [8]: inactive | Potency [2]: inactive | Potency [3]: inactive | Potency [4]: inactive | Potency [5]: inactive | Potency [6]: inactive | Potency (Aromatase (Homo sapiens)): inactive

Cc1cccc(C)c1[N+](=O)[O-]
Potency [7]: inactive | Potency [8]: inactive and 61.1 µM (active) | Potency [2]: inactive | Potency [6]: inactive | Potency (Aromatase (Homo sapiens)): inactive

CC(C)(C)NC[C@H](O)COc1nsnc1N1CCOCC1
Potency [7]: inactive | Potency [8]: inactive | Potency [2]: inactive | Potency [6]: inactive

C=C(C)CC(C)(C)C
Potency [7]: inactive | Potency [8]: inactive | Potency [2]: inactive | Potency [6]: inactive

CCCOCC(C)O (centres undefined)
Potency [7]: inactive | Potency [8]: inactive | Potency [2]: inactive | Potency [6]: inactive | Potency (Aromatase (Homo sapiens)): inactive

OC1CCCCC1
Potency [7]: inactive | Potency [8]: inactive | Potency [2]: inactive | Potency [3]: inactive | Potency [4]: inactive | Potency [5]: inactive | Potency [6]: inactive | Potency (Aromatase (Homo sapiens)): inactive

CC(COCC(C)OC(=O)c1ccccc1)OC(=O)c1ccccc1 (centres undefined)
Potency [7]: inactive | Potency [8]: inactive | Potency [2]: inactive | Potency [6]: inactive | Potency (Aromatase (Homo sapiens)): inactive

CC(=O)OCCC(C)C
Potency [7]: inactive | Potency [8]: inactive | Potency [2]: inactive | Potency [6]: inactive | Potency (Aromatase (Homo sapiens)): inactive

CC(=O)CC(=O)N(C)C
Potency [7]: inactive | Potency [8]: inactive | Potency [2]: inactive | Potency [3]: inactive | Potency [4]: inactive | Potency [5]: inactive | Potency [6]: inactive | Potency (Aromatase (Homo sapiens)): inactive

CC(=O)Nc1ccc(CC(=O)O)cc1
Potency [1]: inactive | Potency [2]: inactive | Potency [3]: inactive | Potency [4]: inactive | Potency [5]: inactive | Potency [6]: inactive | Potency (Aromatase (Homo sapiens)): inactive

Clc1cccc(Cl)c1NC1=NCCN1
Potency [7]: inactive | Potency [8]: inactive | Potency [2]: inactive | Potency [6]: inactive | Potency (Aromatase (Homo sapiens)): inactive

COC(=O)/C=C\C(=O)OC
Potency [7]: inactive | Potency [8]: inactive | Potency [2]: inactive | Potency [6]: inactive

CC/C=C(\C(=O)N[C@@H]1C(=O)N2C(C(=O)OCOC(=O)C(C)(C)C)=C(COC(N)=O)CS[C@H]12)c1csc(N)n1
Potency [7]: inactive | Potency [8]: inactive | Potency [2]: inactive | Potency [3]: inactive | Potency [4]: inactive | Potency [5]: inactive | Potency (Aromatase (Homo sapiens)): inactive

Brc1ccc(Oc2ccc(Br)cc2)cc1
Potency [7]: inactive | Potency [8]: inactive | Potency [2]: inactive | Potency [6]: inactive

O=C(c1ccccc1)c1ccc(O)c(O)c1O
Potency [8]: inactive | Potency [1]: inactive | Potency [2]: inactive | Potency [3]: 61.6 µM [inconclusive] (active) | Potency [4]: 61.1 µM (active) | Potency [5]: inactive | Potency [6]: inactive | Potency (Aromatase (Homo sapiens)): inactive

CCCCCC(C)=O
Potency [7]: inactive | Potency [8]: inactive | Potency [2]: inactive | Potency [6]: inactive | Potency (Aromatase (Homo sapiens)): inactive

NC1CCCCC1N (centres undefined)
Potency [2]: inactive | Potency [6]: inactive | Potency (Aromatase (Homo sapiens)): inactive

O=C1OC(=O)c2c(Cl)c(Cl)c(Cl)c(Cl)c21
Potency [7]: inactive | Potency [8]: inactive | Potency [2]: inactive | Potency [6]: inactive | Potency (Aromatase (Homo sapiens)): inactive

COC(=O)OC
Potency [7]: inactive | Potency [8]: inactive | Potency [2]: inactive | Potency [6]: inactive | Potency (Aromatase (Homo sapiens)): inactive

CC(C)(CO)CO
Potency [7]: inactive | Potency [8]: inactive | Potency [2]: inactive | Potency [3]: inactive and 43.7 µM [activator] (active) | Potency [4]: inactive | Potency [5]: inactive | Potency [6]: inactive | Potency (Aromatase (Homo sapiens)): inactive

O=c1n(CCCN2CCN(c3cccc(Cl)c3)CC2)nc2ccccn12
Potency [7]: inactive | Potency [8]: inactive | Potency [2]: inactive | Potency [6]: inactive | Potency (Aromatase (Homo sapiens)): inactive

CC(CN1c2ccccc2Sc2ccccc21)N(C)C (centres undefined)
Potency [7]: 26.6 µM (active) and 27.6 µM (active) and 61.1 µM (active) | Potency [8]: inactive | Potency [6]: inactive | Potency (Aromatase (Homo sapiens)): inactive and 61.8 µM (active)

CCCCCCCCCCCCCC(=O)O
Potency [7]: inactive | Potency [8]: inactive | Potency [3]: inactive | Potency [4]: inactive | Potency [5]: inactive | Potency [6]: inactive | Potency (Aromatase (Homo sapiens)): inactive

CCN(CC)CCNC(=O)c1ccc(N)cc1
Potency [7]: inactive | Potency [8]: inactive | Potency [2]: inactive | Potency [6]: inactive | Potency (Aromatase (Homo sapiens)): inactive

CN1Cc2c(N)cccc2C(c2ccccc2)C1 (centres undefined)
Potency [7]: inactive | Potency [8]: inactive | Potency [2]: inactive | Potency [6]: inactive
